Among the data in PubChem BioAssay are composite z-score and z-score values, retold here.

Each structure is given as a SMILES string.

Test [1] concerns Human papillomavirus type 1a protein E7 (residues 44-93). The test can be described thus: HPV1a E7 fragment binders on microarrays, primary screen, biochemical, small-molecule microarray, residues 44-93, 635 nm fluorescence (AID 1108).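 Also: E7 fragment applied at 1 µg/mL in TBST for 1 h at 4 C; score combines spot fluorescence with its signal to noise ratio.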 The following applies: small-molecule microarray binding, fluorescence 635 nm; higher = more signal.
A short description of test [2]: modulators of HCV replicon luciferase signal, primary screen, HCV replication inhibitor project, Huh7 cells, luciferase reporter (AID 1109).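 Also: huh7 hepatoma cells harbouring a luciferase neomycin HCV replicon reporter; luciferase luminescence as measure of HCV replicon replication; test concentration not given here.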 The following applies: 48 h, higher = more signal. (A replicon is a self-replicating genome or part of one, used to study replication in cells.)
The target in test [3] is Left-right determination factor 2 (Homo sapiens) (UniProt O00292). The test is described as follows: LEFTY2 binders on small-molecule microarrays, primary screen, biochemical, small-molecule microarray, 635 nm fluorescence scan (AID 1110). The following applies: LEFTY2 binding, higher = more signal.
Left-right determination factor 2 (Homo sapiens), sequence (O00292 whole entry, looked up): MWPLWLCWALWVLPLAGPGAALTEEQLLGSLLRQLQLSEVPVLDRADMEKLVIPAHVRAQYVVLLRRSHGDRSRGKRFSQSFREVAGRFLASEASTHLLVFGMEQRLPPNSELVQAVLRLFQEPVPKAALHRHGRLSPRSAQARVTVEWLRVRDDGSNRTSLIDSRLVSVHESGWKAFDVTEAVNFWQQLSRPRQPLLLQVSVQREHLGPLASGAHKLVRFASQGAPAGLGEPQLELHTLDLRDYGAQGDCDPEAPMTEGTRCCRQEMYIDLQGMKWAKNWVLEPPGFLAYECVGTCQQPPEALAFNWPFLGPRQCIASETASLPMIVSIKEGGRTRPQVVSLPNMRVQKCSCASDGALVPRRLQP
Test [4] deals with Calmodulin-1 (Homo sapiens) (UniProt P0DP23). The test can be described thus: CALM1 binders on microarrays, EGTA buffer, profiling panel, biochemical, small-molecule microarray, Cy5-labelled CALM1 (AID 1111).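 Also: labelled calmodulin applied in Tris saline Tween buffer holding calcium plus EGTA and DTT.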 Particulars: Cy5-CALM1 binding fluorescence, higher = more signal.
Test [5] has the same target. The test can be described thus: calcium-bound CALM1 binders on microarrays, profiling panel, artefact control for SMM control-protein annotation, biochemical, small-molecule microarray, Cy5-labelled CALM1, plus calcium (AID 1112).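 Also: score merges spot fluorescence with signal to noise from triplicate slides.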 The following applies: Cy5-CALM1 binding fluorescence, higher = more signal.
Test [6] in a line: small-molecule microarray binders of probe aWnt5a, primary screen, biochemical, biotinylated probe, 635/667 nm fluorescence (AID 1113).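 Also: score merges 667 nm fluorescence intensity with signal-to-noise per printed feature.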 Particulars: higher = more signal.
Test [7] in a line: small-molecule microarray binders of probe aShh, primary screen, biochemical, biotinylated probe, 635/667 nm fluorescence (AID 1114).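 Also: probe is biotin-labelled aShh protein from a stem cell growth factor screen; measures binding of labelled protein to compounds printed on the slide; score merges feature fluorescence at 667 nm with signal-to-noise.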 Particulars: higher = more signal.
A short description of test [8]: small-molecule microarray binders of probe aNog, primary screen, biochemical, biotinylated probe, 635/667 nm fluorescence (AID 1115).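 Also: probe is biotinylated aNog protein used at 0.15 µg/mL for 1 h at 4 C; z-score combines 667 nm fluorescence of each spot with its signal to noise.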 The following applies: higher = more signal.
Test [9] has as its target Torsin-1A-interacting protein 1 (Homo sapiens) (UniProt Q5JTV8). The test can be described thus: LAP1 binders from COS7 cell lysate, primary screen, small-molecule microarray, 635/667 nm fluorescence (AID 1116). The following applies: COS7-hLAP1 lysate binding, 635 nm fluorescence, higher = more signal.
The target of test [10] is Alpha-bungarotoxin (Bungarus multicinctus) (UniProt P60615). The test can be described thus: alpha-bungarotoxin binders on microarray, profiling panel, artefact control for SMM control protein annotation, biochemical, small-molecule microarray, Alexa647 label, 635/667 nm fluorescence (AID 1117). Particulars: alpha-BTX-A647 binding fluorescence, higher = more signal.
Alpha-bungarotoxin (Bungarus multicinctus), sequence (P60615 whole entry, looked up): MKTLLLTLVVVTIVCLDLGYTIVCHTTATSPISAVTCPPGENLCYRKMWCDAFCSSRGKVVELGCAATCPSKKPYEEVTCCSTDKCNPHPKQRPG

Torsin-1A-interacting protein 1 (Homo sapiens), sequence (Q5JTV8 whole entry, looked up): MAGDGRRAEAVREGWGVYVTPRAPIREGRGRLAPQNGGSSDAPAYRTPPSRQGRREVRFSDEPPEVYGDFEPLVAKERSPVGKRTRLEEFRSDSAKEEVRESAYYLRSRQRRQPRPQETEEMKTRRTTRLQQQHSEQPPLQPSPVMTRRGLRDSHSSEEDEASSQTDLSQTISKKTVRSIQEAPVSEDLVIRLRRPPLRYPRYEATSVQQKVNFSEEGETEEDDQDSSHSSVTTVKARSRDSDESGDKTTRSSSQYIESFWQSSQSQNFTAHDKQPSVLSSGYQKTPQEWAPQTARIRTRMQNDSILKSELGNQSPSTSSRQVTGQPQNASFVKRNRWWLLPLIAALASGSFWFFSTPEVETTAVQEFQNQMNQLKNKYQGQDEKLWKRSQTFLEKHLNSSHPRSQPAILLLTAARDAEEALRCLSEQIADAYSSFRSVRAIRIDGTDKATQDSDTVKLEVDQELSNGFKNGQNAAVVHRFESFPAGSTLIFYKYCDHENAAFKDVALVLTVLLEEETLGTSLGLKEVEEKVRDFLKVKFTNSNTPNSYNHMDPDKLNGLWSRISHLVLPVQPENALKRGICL

As to `O=C(O)[C@@H]1C[C@@H]2C(=O)N3CCC[C@H]3C(=O)N2[C@@H]1c1ccc(O)cc1`, the composite z-score in [1] is 1.05; in [3], 0.48; in test [4], 0.271; in [5] it was 0.204; in [6], -0.0701; in test [7], -0.0289. For the same molecule, the composite z-score was -0.226 in test [8], 0.343 in [9] and 0.964 in test [10]. Further, the z-score in [2] was 3.97.
For the molecule `C=CCC(OC(C)=O)[C@@H]1[C@@H](N(Cc2ccc(-c3cccc(C(F)(F)F)c3)o2)C(=O)c2ccc(-c3ccccc3)cc2)c2cc(OCCCO)ccc2N1C(=O)Cc1ccc2ccccc2c1` (stereo not given in full), the composite z-score in [1] was -0.267; in test [3] it was -0.458; in test [4], -0.248; in test [5] it was 0.277; in test [6], -0.0981; in test [7], 0.0204. Moreover, the composite z-score in [8] is -0.144; in test [9], -0.115; in test [10], -0.153. Besides, in test [2], the z-score was -1.09.
For `COC(=O)C1=CC(CCCO)=CC(c2ccc(CN3CCCC3)cc2)N(Cc2cccc(OC(F)(F)F)c2)C=C1C(=O)OC` (stereo not given), the composite z-score in [1] is 1.38; in [3] it was 0.0706; in [4] it was 2.08; in test [5] it was 0.695; in test [6], -0.172; in test [7] it was -0.0953. Further, the composite z-score came out at 0.947 in [8], 2.1 in test [9] and 1.89 in test [10]. This molecule also came in with a z-score in test [2] of -1.18.
For `CCOC(=O)C[C@H]1[C@H](OC(=O)c2cc3ccccc3oc2=O)[C@@H](NC(=O)c2ccc3ccccc3n2)c2cc(OCCCO)ccc2N1C(=O)Cc1ccc(OC)cc1`, the composite z-score in test [1] is 1.23; in test [3] it was 0.735; in test [4], 0.228; in [5], -0.653; in [6], 0.0297; in test [7], -0.0119. Moreover, the composite z-score is -0.0428 in [8], 0.726 in [9] and 0.981 in test [10]. This molecule gave a z-score in test [2] of -1.96.
Turning to `CC#CCO[Si](C#Cc1ccccc1)(C(C)C)C(C)C`, the composite z-score in test [1] is -2.07; in test [3], -0.0764; in [4], -0.0874; in [5], 0.877; in test [6], -0.224; in test [7], -0.0769. The composite z-score in test [8] is -0.281; in [9], -0.785; in test [10] it was -1.53. In test [2], this molecule displayed a z-score of 0.046.
As for `COC(=O)[C@]1(CCS(=O)(=O)c2ccccc2)N=C(c2ccc(OCCCO)cc2)O[C@@H]1c1ccccc1N=[N+]=[N-]`, the composite z-score in [1] was -0.0608; in [3] it was 0.744; in test [4], 1.73; in [5], 0.785; in [6], 0.0655; in test [7] it was 0.232. For the same molecule, the composite z-score in test [8] stood at 0.897; in test [9] it was 0.815; in test [10], 2.06. In [2], this molecule had a z-score of -2.55.
Consider `Cc1ccc(S[C@]2(C(=O)O)CC(=O)N(C3CCCCC3)[C@@H]2c2ccc(CO)cc2I)cc1`, for which the composite z-score in test [1] is 1.35; in test [3], -0.326; in [4], 1.79; in test [5], 0.63; in [6] it was -0.113; in test [7], 0.351. For the same molecule, the composite z-score was 1.06 in [8], 1.4 in test [9] and 0.763 in test [10]. In test [2], this molecule gave a z-score of -0.298.
Turning to `CCCC1(C(=O)OC)C=C2C(=C(C)C(=O)C2C)CN1` (stereo not given), the composite z-score in [1] was -0.75; in test [3] it was -0.569; in [4], -0.119; in test [5] it was 0.881; in [6], -0.0512; in test [7] it was 0.0141. The composite z-score in [8] is 0.929; in test [9], 0.635; in test [10], -0.14. In test [2], this molecule had a z-score of -0.442.
For `CC1CC/C=C\[C@H]2OC34C=CCN(c5ccc6ccccc6c5)C(=O)[C@H]3N(CCCO)C(=O)[C@@H]4C2C(=O)O1` (stereo not given in full), the composite z-score in test [1] was -0.499; in test [3] it was -1.85; in [4], -0.568; in test [5] it was -0.028; in test [6] it was -0.287; in test [7], -0.291. Further, the composite z-score in test [8] was -0.285; in [9], -0.406; in test [10] it was -0.905. The z-score in test [2] was 0.197.
As to `CCOC(=O)C[C@H]1[C@H](OC(=O)c2ccc(C(=O)c3ccccc3)cc2)[C@@H](NC(=O)c2ccc3ccccc3n2)c2cc(OCCCO)ccc2N1C(=O)Cc1ccc(OC)cc1`, the composite z-score in [1] is 0.947; in test [3], 0.471; in test [4], 1.08; in test [5], 0.0823; in test [6], -0.202; in test [7] it was 0.0115. In addition, the composite z-score in test [8] is -0.259; in [9], -0.0179; in [10], -0.0434. In test [2], this molecule returned a z-score of 0.361.
As to `COC(=O)[C@@]1(Cc2ccc(OC)cc2)[C@H]2c3cc(C(=O)N4CCCC4)n(CCc4c[nH]c5ccc(OC)cc45)c3C[C@H]2CN1C(=O)c1ccccc1`, the composite z-score in test [1] was 0.113; in test [3] it was 0.221; in test [4], 2.28; in test [5], 1.46; in test [6], 0.155; in [7], 0.504. In addition, the composite z-score in test [8] worked out at 1.54; in test [9] it was 2.19; in [10] it was 1.38. The same molecule registered a z-score in test [2] of -1.93.
As to `O=C1OCCC=C[C@H]2OC34C=CCN(c5ccc6ccccc6c5)C(=O)[C@H]3N(CCCO)C(=O)[C@@H]4C12` (stereo not given in full), the composite z-score in test [1] was -2; in [3] it was -1.31; in test [4], -0.834; in test [5] it was -0.885; in test [6] it was -0.294; in [7], -0.153. Besides, the results for the composite z-score in [8], in test [9] and in test [10] were 0.181, -1.25 and -1.27, respectively. In test [2], this molecule registered a z-score of -0.24.
With `COCC(=C=CC[C@H](O)c1ccc(OCCO)cc1)CCO`, the composite z-score in [1] is 0.364; in test [3], 0.774; in test [4] it was -0.31; in test [5], -0.618; in test [6], -0.0239; in test [7] it was -0.138. Further, the results for the composite z-score in test [8], in [9] and in test [10] were -0.0898, 1.6 and -0.829, respectively. The molecule further yielded a z-score in test [2] of -0.794.
